According to PubChem BioAssay:

Molecular target: Follistatin-related protein 3 (Homo sapiens) (UniProt O95633)
Experiment: FSTL3 binders on small-molecule microarrays, primary screen, biochemical, small-molecule microarray, 635 nm fluorescence (AID 1105);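 note: score merges emission near 667 nm and signal to noise per printed spot across three slides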
Conditions: FSTL3 binding, higher = more signal

Sequence of Follistatin-related protein 3 (Homo sapiens) (O95633 whole entry, looked up): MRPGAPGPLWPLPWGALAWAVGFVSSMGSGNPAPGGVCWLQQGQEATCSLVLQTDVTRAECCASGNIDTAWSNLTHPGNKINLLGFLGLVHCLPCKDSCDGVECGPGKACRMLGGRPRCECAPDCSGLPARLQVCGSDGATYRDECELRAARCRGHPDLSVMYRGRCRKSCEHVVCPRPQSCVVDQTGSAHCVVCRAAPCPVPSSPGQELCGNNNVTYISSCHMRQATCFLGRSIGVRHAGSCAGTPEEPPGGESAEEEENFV

How did the composite z-score turn out when `C=C[C@@H](O)[C@H]1CC(c2ccccc2)=NO1` was run?
The composite z-score was 0.046.

`COC(=O)[C@]1(Cc2ccccc2CN=[N+]=[N-])N=C(c2ccc(OCCCO)cc2)O[C@@H]1c1ccccc1CN=[N+]=[N-]` was tested. Which composite z-score did it give?
The composite z-score was -0.302.

`O=C1C2C=CC(C(O)c3cccc4ccccc34)N(Nc3ccccc3)C2C(=O)N1c1ccccc1` (stereo not drawn) was tested. Which composite z-score did it give?
The composite z-score was 1.43.

For `O=C(O)[C@@]1(Cc2ccccc2)COC(c2ccc(OCCCO)cc2)=N1`, which composite z-score is on record?
Its composite z-score is -1.14.

For `O=C1c2ccccc2[C@](Cc2ccccc2I)(C(=O)NC2CC2)[C@H](c2ccc(CO)cc2)N1Cc1ccccc1Cl`, which composite z-score is on record?
Its composite z-score is 0.345.

How did the composite z-score turn out when `O=C(NCc1ccccc1)[C@]1(Cc2ccccc2)N=C(c2ccc(OCCCO)cc2)O[C@@H]1c1ccccc1` was run?
Its composite z-score is -0.11.

For `COCCCNC(=O)[C@@H]1c2ccccc2C(=O)N(Cc2cc(F)cc(C(F)(F)F)c2)[C@H]1c1ccc(CO)cc1`, which composite z-score is on record?
The composite z-score was -1.13.

For `COC(=O)[C@@]1(Cc2ccc(OC)cc2)[C@H]2c3cc(C(=O)N4CCCC4)n(CCF)c3C[C@H]2CN1C(=O)c1ccccc1`, which composite z-score is on record?
Its composite z-score is 0.942.

How did the composite z-score turn out when `Cc1ccc(C(C)CC(O)C2C=CC3C(=O)N(Cc4ccccc4)C(=O)C3N2n2cnnc2)o1` (stereo not drawn) was run?
The composite z-score was 0.668.

How did the composite z-score turn out when `CN1C(=O)C2C=CC(C(O)c3cccc4ccccc34)N(NC(=O)OC(C)(C)C)C2C1=O` (stereo not drawn) was run?
Its composite z-score is 0.85.

How did the composite z-score turn out when `O=C1N(Cc2ccccc2)c2ccccc2[C@H]2OC(c3ccc(OCCCO)cc3)=N[C@@]12CCS(=O)(=O)c1ccccc1` was run?
Its composite z-score is 1.23.

With `COC(=O)[C@@]1(Cc2ccccc2)[C@H]2c3cc(C(=O)N4CCCC4)n(Cc4ccccc4)c3C[C@H]2CN1C(=O)c1ccccc1` as the compound, how does the composite z-score read?
Its composite z-score is 0.96.

For `CCOC(=O)C[C@H]1[C@H](OC(=O)c2ccccc2-c2ccccc2)[C@@H](NC(=O)c2ccccc2)c2cc(OCCCO)ccc2N1C(=O)Cc1ccc(OC)cc1`, which composite z-score is on record?
Its composite z-score is -0.183.
